# Measured values from PubChem BioAssay (NCATS).
# “And” between values parts separate entries of the source, which are not always exact repeats. Identical values can stand only once. Records with an inconclusive call do not appear. The source made the active and inactive calls. Unless noted, how the calls were made is not given here.
# How the values were obtained:
# [1] = qHTS profiling of the MIPE4 collection as inhibitors of Plasmodium falciparum (3D7) proliferation (AID 743344);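 further: scaled between DMSO vehicle wells and 0.29 µM artemisinin as full inhibition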; conditions: P. falciparum 3D7 in erythrocytes, SYBR Green DNA fluorescence, 72 h; at 28.5 µM unless noted
# Summary of the method: (§1)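 Parasite DNA was quantified by SYBR Green I fluorescence (ex 485, em 535 nm) after overnight lysis in saponin/Triton buffer at room temperature. Cultures at 0.3% parasitemia and 2.5% hematocrit were first exposed to compound for 72 h at 37 C; signals were normalised to artemisinin (0.29 uM) and vehicle wells.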
# [2] = qHTS profiling of the MIPE4 collection as inhibitors of Plasmodium falciparum (DD2) proliferation (AID 743345); conditions: P. falciparum Dd2 in erythrocytes, SYBR Green DNA, 72 h; at 28.5 µM unless noted
# Summary of the method: as §1
# [3] = qHTS profiling of the MIPE4 collection as inhibitors of Plasmodium falciparum (DD2) proliferation (Rep 2) (AID 743346); conditions: P. falciparum Dd2 in erythrocytes, SYBR Green DNA, 72 h; at 28.5 µM unless noted
# Summary of the method: as §1
# [4] = qHTS profiling of the MIPE4 collection as inhibitors of Plasmodium falciparum (HB3) proliferation (AID 743347);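 further: plate controls were DMSO vehicle wells for no effect and artemisinin wells for full effect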; conditions: P. falciparum HB3 in erythrocytes, SYBR Green DNA, 72 h; at 28.5 µM unless noted
# Summary of the method: as §1
# [5] = High-throughput drug toxicity screening in the BPDCN cell line Gen2.2 (AID 1224824); conditions: Gen2.2 BPDCN cells; at 45.8 µM (top of the series) unless noted;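 further: cells exposed to compounds for 48 h before reading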
# Summary of the method: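 CellTiter-Glo luminescence read after 48 h compound exposure at 37 C defines viability; percent activity set with DMSO as 100% and bortezomib (9.2 uM final) as 0%. 500 exponentially growing cells per well, RPMI plus 10% FBS.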
# [6] = High-throughput drug toxicity screening in the BPDCN cell line Cal-1 (AID 1224825); conditions: Cal-1 BPDCN cell viability, qHTS; at 45.8 µM (top of the series) unless noted
# Summary of the method: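 CellTiter-Glo luminescence after 48 h compound exposure; percent activity scaled with DMSO as 100% and bortezomib (9.2 uM final) as 0%. Cal-1 cells seeded at 500/well in RPMI, 10% FBS, no phenol red.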
# [7] = qHTS assay for measurement of the activity of small molecule inhibitors on Zika virus induced Caspase-3 activity in human iPSC derived neural progenitor cells (hNPCs) (AID 1224857; active means well fitted curve in the direction sought with a large enough effect; an effect the other way counts as inactive or inconclusive; further: % of control where 0% means no effect; nearly all actives have a fitted effect of over 65% in size)
# Summary of the method: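 Quantitative HTS format: human iPSC neural progenitors, 1 h compound pretreatment, ZIKV 2 FFU/cell for 6 h at 37 C. Percent inhibition derived from luminescent caspase-3/7 signal between uninfected and infected controls.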
# [8] = qHTS assay for measurement of the activity of small molecule inhibitors on Zika virus induced Caspase-3 activity in human astrocytoma cells (AID 1224859; active means well fitted curve in the direction sought with a large enough effect; an effect the other way counts as inactive or inconclusive;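 further: plate controls were ZIKV-infected untreated cells for no effect and uninfected cells for full effect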)
# Summary of the method: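 Readout is luminescence from Caspase-Glo 3/7 added after a 6 h ZIKV infection (2 FFU/cell) of compound-pretreated (1 h) SNB-19 cells; data expressed as % inhibition versus uninfected and infected wells.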
# [9] = qHTS Assay for Identifying Gametocytocidal Compounds (AID 743244; active means well fitted curve in the direction sought with a large enough effect; an effect the other way counts as inactive or inconclusive; further: potency means the concentration at half of the fitted maximal effect;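 on max response: on the % scale 0 is the no-effect control and ±100 the full control effect; actives lower the fluorescent signal which means gametocytes are killed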); conditions: P. falciparum 3D7 stage III-V gametocytes, alamarBlue, 72 h; max response: stronger effect = lower value
# Summary of the method: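 A resazurin-based viability read-out was applied to mature P. falciparum gametocytes: 72 h compound treatment, then 24 h dye incubation, with falling fluorescence signalling gametocytocidal effect.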
# [10] = qHTS profiling for inhibitors of Plasmodium falciparum (3D7) proliferation (AID 743322);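 further: infected erythrocytes exposed to compound for 72 h before lysis; 100% = DMSO vehicle wells and 0% = 0.29 µM artemisinin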; conditions: P. falciparum 3D7 proliferation; at 28.7 µM (top of the series)
# Summary of the method: as §1
# [11] = qHTS profiling for inhibitors of Plasmodium falciparum (DD2) proliferation (AID 743323); conditions: lower = more inhibition; at 28.7 µM (top of the series)
# Summary of the method: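 Parasite DNA quantified by SYBR Green fluorescence (ex 485, em 535 nm) after saponin/Triton lysis and overnight dark incubation. Cultures: 0.3% parasitemia, 2.5% hematocrit, 72 h, 37 C; data scaled between DMSO and 0.29 uM artemisinin.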
# [12] = qHTS profiling for inhibitors of Plasmodium falciparum (HB3) proliferation (AID 743324; active means well fitted curve in the direction sought with a large enough effect; an effect the other way counts as inactive or inconclusive;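 further: 100% = DMSO vehicle wells and 0% = artemisinin-treated control wells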); conditions: Plasmodium falciparum HB3 blood-stage proliferation; at 28.7 µM (top of the series)
# Summary of the method: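 SYBR Green fluorescence (485 ex/535 em) of lysed cultures, incubated overnight at room temperature in the dark, quantifies parasite DNA. Infected erythrocytes at 0.3% parasitemia and 2.5% hematocrit were exposed 72 h; values normalized to DMSO and 0.29 uM artemisinin controls.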
Structure (SMILES),"parasite growth, % of DMSO control [1]","parasite growth remaining, % of DMSO control (lower = more inhibition) [2]","parasite growth, % of control (lower = inhibition) [3]","growth, % of control [4]","cell viability, % of control (lower = more cytotoxic) [5]",viability (% of control) [6],Potency [7],Potency [8],max response [9],remaining parasite growth % (stronger effect = lower value) [10],"activity, percent of control [11]",Potency [9],"remaining proliferation (% of control), lower = more inhibition [12]"
COc1ccc(-n2nc(C(N)=O)c3c2C(=O)N(c2ccc(N4CCCCC4=O)cc2)CC3)cc1,53.4%,82.6%,61.9%,83.4%,150%,104%,inactive,inactive,,,,,
O=C(O)Cn1nnc(-c2cc(N3CCC(Oc4cc(F)ccc4Br)CC3)no2)n1,86%,127%,83.7%,95.6%,231%,114%,inactive,inactive,,,,,
Nc1nc(NCCNc2ncc(-n3ccnc3)c(-c3ccc(Cl)cc3Cl)n2)ccc1[N+](=O)[O-],16.9%,80%,44.4%,4.45%,9.17%,4.88%,inactive,inactive,,,,,
CC1(C)O[C@@H]2C[C@@H]3[C@H]4C[C@@H](F)C5=CC(=O)C=C[C@]5(C)[C@@]4(F)[C@@H](O)C[C@]3(C)[C@]2(C(=O)CO)O1,53.6%,97%,53.7%,76%,45.3%,54.5%,inactive,inactive,,,,,
COc1ccc(C(=O)CC2(O)C(=O)Nc3c(Cl)ccc(Cl)c32)cc1 (stereo not drawn),74.3%,85.7%,75.9%,62.1%,26.7%,11.2%,inactive,inactive,,,,,
Cn1c2cc(S(C)=O)sc2c2cnn(Cc3cccc(N)c3)c(=O)c21 (stereo not drawn),190%,102%,77%,367%,123%,100%,inactive,,8.65% (inactive),83.6% and 85.6%,95% and 94.7%,,
O=c1[nH]c(=O)n(C2CCCO2)cc1F (stereo not drawn),404% [at 57.5 µM],99.7% [at 57.5 µM],110% [at 57.5 µM],412% [at 57.5 µM],130% [at 92.2 µM],116% [at 92.2 µM],inactive,inactive,,,,,
Cc1cn2c(-c3cn[nH]c3)cnc2c(Nc2ccc(C(=O)N3CCNCC3)cc2F)n1,5.87%,11.4%,11.4%,3.68%,99.1%,28.2%,inactive,,,19.1%,12.6%,23.5 µM (active),11.9%
Nc1cc(C(F)(F)F)c(-c2cc(N3CCOCC3)nc(N3CCOCC3)n2)cn1,19.5%,94%,41.5%,18.9%,9.37%,11.1%,inactive,,-15.2% (inactive),90.8%,69.9%,,58.8%
Cc1cc(N2CCOCC2)cc2[nH]c(-c3c(NC[C@@H](O)c4cccc(Cl)c4)cc[nH]c3=O)nc12,5.92%,15.8%,14%,3.57%,25%,3.1%,inactive,inactive,,,,,
CC1(C)CC(=O)c2c(C(F)(F)F)nn(-c3ccc(C(N)=O)c(NC4CCC(OC(=O)CN)CC4)c3)c2C1 (stereo not drawn),7.32%,8.43%,11.6%,4.41%,1.95%,13.9%,inactive,inactive,,,,,
Cc1cc(Nc2ncnc3ccc(-c4ccc(CNCCS(C)(=O)=O)o4)cc23)ccc1Oc1ccn2ncnc2c1,5.93%,7.77%,7.94%,2.65%,3.66%,0.85%,inactive,inactive,,,,,
COc1cc2c(Oc3ccc(-c4cnc(Nc5ccc(F)cc5)n(C)c4=O)cc3F)ccnc2cc1OCCCN1CCOCC1,6.28%,6.26%,17%,9.39%,5.93%,0.783%,inactive,,,-2.59%,-0.143%,,-1.33%
CCCn1c(=O)c2[nH]c(-c3cnn(Cc4cccc(C(F)(F)F)c4)c3)nc2n(CC)c1=O,62.2%,73.8%,43.2%,51.8%,49.4%,107%,inactive,,,,,,
Cc1cc(Nc2cc(CN3CCOCC3)c3nc(C)c(Cc4ccc(Cl)cc4F)n3n2)n[nH]1,6.44%,7.86%,12.5%,5.44%,4.25%,2.99%,inactive,,,,,,
CCN1CCN(CC(=O)Nc2ccc(-c3cccc4c(=O)cc(N5CCOCC5)oc34)c3sc4ccccc4c23)CC1,5.76%,6.58%,16.5%,7.23%,1.44%,2.53%,,inactive,,-0.258%,0.865%,29.6 µM (active),0.111%
CC(C)c1ccccc1Cc1cc(C(=O)Nc2ccc(S(=O)(=O)c3ccccc3C(C)(C)C)cc2)c(O)c(O)c1O,5.18%,6.18%,11.2%,7.71%,20.8%,14.8%,inactive,,,0.404%,2.09%,,-0.184%
CC(C)c1cnn2c(NCc3ccccc3)cc(N[C@@H](CO)[C@H](O)CO)nc12,21.9%,61.8%,21.4%,14.5%,3.01%,0.824%,inactive,,,,,,
Cc1cc(Nc2cc(NC(=O)c3c(Cl)cccc3Cl)ccn2)nc(N)n1,5.6%,6.82%,10.1%,8.82%,12.1%,8.08%,inactive,,,0.674%,6.07%,,
CC(C)(O)c1cc2nc(-c3cnc(N)nc3)nc(N3CCOCC3)c2s1,10.6%,10.4%,10%,2.52%,33.5%,24%,inactive,,,,,,
C[C@@H](Oc1cc(-n2cnc3ccc(CN4CCN(C)CC4)cc32)sc1C(N)=O)c1ccccc1C(F)(F)F,6.16%,7.2%,13.9%,6.6%,3.33%,3.46%,,inactive,,-0.0099%,3.25%,18.7 µM (active),1.38%
